Experimental data from PubChem BioAssay AID1347070 (National Center for Advancing Translational Sciences (NCATS), 2019).
Out of some 94,000 compounds screened, about 20 (0.02%) were called active. Another 1% or so got no clear call; they are omitted. The call rests on the fitted dose curve; in most records, active means well fitted activation curve with a large enough effect; inconclusive means small, poorly fitted or top-dose-only effect; inactive means flat fitted curve, though single readings scatter. The list is a sample of the results.

Experiment: qHTS of alpha-syn Inhibitors: NCGC Sytravon Library Screen; further: 0% is about no effect
Settings: S. cerevisiae alpha-synuclein toxicity rescue, BacTiter-Glo growth, 24 h; series mostly up to 46.1 µM; growth rescue (activation): at the top concentration
Text: The goal of this project is to identify new chemical probes capable of reversing the toxicity associated with the Parkinson disease-related protein, alpha-synuclein. Compounds will be selected on their ability to restore growth in yeast cells expressing toxic levels of alpha-synuclein. These compounds will provide a complementary approach to deciphering the tangled mechanisms of toxicity and protection that we have uncovered through genome-wide genetic screens and are beginning to uncover in a large-scale proteomics analysis with mass spectroscopy. To this end, a miniaturized assay was developed to be screened against the Molecular Libraries Small Molecule Repository (MLSMR) to discover alpha-synuclein inhibitors. […] The phenotype of interest will be that of an Activator and this screen is run against the NCGC Sytravon Library collection. NIH Chemical Genomics Center [NCGC] NIH Molecular Libraries Probe Centers Network [MLPCN] MLPCN Grant: NS060957 Assay Submitter (PI): Susan Lindquist, Whitehead Institute/MIT
Dispense 2.5 microL yeast galactose medium per 1536-well plate, pin compound, dispense 2.5 microL alpha-synuclein expressing yeast in galactose medium at OD600=0.02 (pregrown in raffinose medium to mid-log phase) per well, incubate for 24 hr at 30 deg C, and cell growth will be measured using 5 microL of Bactiter/Glo reagent to entire plate and read using Luminescence Protocol in ViewLux.

| SMILES | growth rescue (activation) |
| --- | --- |
| CC(=O)Nc1ccc(C=CC(=O)c2ccc([N+](=O)[O-])cc2)cc1 | 5.68% (inactive) |
| CC1CCCC(NC(=O)COC(=O)c2ccccc2C(=O)N(C)C2CCCCC2)C1C (centres undefined) | -3.25% (inactive) |
| Cc1cc(=O)oc2c3c(cc(OCC(=O)NCCC(=O)N[C@@H](C)C(=O)O)c12)OC(C)(C)CC3 | 3.65% (inactive) |
| COc1ccc(CN2C[C@H]3CON(C)[C@H]3C[C@H]2c2ccc(-c3cccc(F)c3)cc2)cc1 | 0.355% (inactive) |
| O=C(COC(=O)CCc1ccc(S(=O)(=O)N2CCOCC2)cc1)Nc1cccc(Cl)c1 | -1.34% (inactive) |
| CC(=O)NC1C(Oc2ccc(C=O)cc2)OC(COC(C)=O)C(OC(C)=O)C1OC(C)=O (centres undefined) | 3.09% (inactive) |
| CCc1ccccc1OCC(=O)Nc1nnc(C2CC2)s1 | -0.762% (inactive) |
| C=C(C)CNC(=O)c1ccc(OC2CCN(C(=O)COC)CC2)cc1 | 4.36% (inactive) |
| COc1ccc(CCNC(=O)C(=O)NCC2CCCN2S(=O)(=O)c2cccs2)cc1OC (centres undefined) | 8.88% (inactive) |
| CC1(C)OC(=O)C2=C(CC(c3ccccc3)OC2CCc2ccccc2)O1 (centres undefined) | -5.04% (inactive) |
| CCOC(=O)C=Cc1ccc(C(=O)OCC)[nH]1 | 7.29% (inactive) |
| CCOn1c(=O)c(=O)n(O)c2ccccc21 | -0.897% (inactive) |
| COc1ccc(NS(=O)(=O)c2ccc(F)cc2F)cn1 | 4.98% (inactive) |
| CC(C)CN(C(=O)COC(=O)c1ccc(Cl)c(N)c1)c1c(N)n(Cc2ccccc2)c(=O)[nH]c1=O | -2.42% (inactive) |
| CC(=O)c1sc(N)nc1C | -4.44% (inactive) |
| O=C1COc2ccc(S(=O)(=O)NCCc3ccc(Cl)cc3)cc2N1 | 0.307% (inactive) |
| CCCCn1c(N)c(N(CC(C)C)C(=O)C2CSC3(C)CCC(=O)N23)c(=O)[nH]c1=O (centres undefined) | 5.73% (inactive) |
| O=C(CN1C(=O)NC2(CCc3ccccc32)C1=O)NC1CCCCC1 (centres undefined) | -10.1% (inactive) |
| Cc1cc(C)c(NC(=O)CN2C(=O)NC(Cc3ccccc3)C2=O)c(C)c1 (centres undefined) | -1.11% (inactive) |
| O=C(O)c1ccccc1Cc1ccc(F)c2ccccc12 | -44.2% (inactive) |
| CC(C)CCN1CCN(Cc2ccc(C(F)(F)F)cc2)CC1CCO (centres undefined) | 3.51% (inactive) |
| Cc1ccc(C)c(OCCC(=O)OCC(=O)c2ccc3c(c2)NC(=O)CO3)c1 | 1.8% (inactive) |
| CC(=O)Nc1ccc(NC(=O)CSc2ncnc3c2cnn3Cc2ccccc2)cc1 | 5.2% (inactive) |
| CCCc1cc(=O)[nH]c(SCc2cc(=O)oc3c(C)c(C)ccc23)n1 | 2.67% (inactive) |
| Cc1c(NC(=O)C(C)OC(=O)c2c3c(nc4ccccc24)CCC(C)C3)c(=O)n(-c2ccccc2)n1C (centres undefined) | -4.21% (inactive) |

| SMILES | growth rescue (activation) |
| --- | --- |
| Cc1cc(C(=O)CCC(=O)NNC(=O)c2ccccc2O)c(C)s1 | -2.99% (inactive) |
| Cc1ccc(OCCC(=O)OCC(=O)N2c3ccccc3NC(=O)C2(C)C)cc1 | 2.18% (inactive) |
| O=C(CN1CCOCC1)Nc1cccc([N+](=O)[O-])c1 | -0.986% (inactive) |
| c1ccc(-c2nnc(N3CCOCC3)c3ccccc23)cc1 | 3.62% (inactive) |
| CCOCc1nnc(NC(=O)CCS(=O)(=O)Cc2ccccc2)s1 | 2.27% (inactive) |
| CCCC(C(=O)NC1CCCC1)N(C(=O)Cn1nnc(-c2ccc(C)o2)n1)c1cccc(O)c1 (centres undefined) | -2.04% (inactive) |
| CCN(C(=O)CSc1nnnn1-c1ccccc1OC)C1CCS(=O)(=O)C1 (centres undefined) | 16.7% (inactive) |
| O=c1[nH]c2ccc(S(=O)(=O)N3CCCC3)cc2[nH]1 | 0.361% (inactive) |
| Cc1nnc(SCCCCSc2nnc(C)c(=O)[nH]2)[nH]c1=O | 1.74% (inactive) |
| COc1ccc(N2CCN(C(=S)Nc3ccc(S(N)(=O)=O)cc3)CC2)cc1 | -4.62% (inactive) |
| COc1ccc(/C=N/S(=O)(=O)c2ccccc2)cc1OC | -2.84% (inactive) |
| Cc1ccc([C@H]2N[C@]3(CCCN(CC4CCCCC4)C3=O)[C@H]3C(=O)N(Cc4ccccc4)C(=O)[C@@H]23)cc1 | 4.32% (inactive) |
| CCCCn1c(N)c(N(CCOC)C(=O)c2sc3ccccc3c2Cl)c(=O)[nH]c1=O | 11.1% (inactive) |
| CC(=O)NCc1ccc(S(=O)(=O)NC2CCN(Cc3ccccc3)CC2)cc1 | -8.63% (inactive) |
| CCN(CC(=O)Nc1c(F)cccc1F)C(=O)c1ccc(Sc2nncn2C)c([N+](=O)[O-])c1 | 0.905% (inactive) |
| O=c1[nH]nc(SCCS(=O)(=O)c2ccc(F)cc2)n1-c1ccccc1C(F)(F)F | 3.73% (inactive) |
| Cc1sc2nc(CSCC(=O)NC3CCCCC3)[nH]c(=O)c2c1C | 2.44% (inactive) |
| CC1(C)C[C@H]2C3=CCC4[C@@]5(C)CC[C@H](O)[C@](C)(CO)C5CC[C@@]4(C)[C@]3(C)C[C@@H](O)[C@@]2(CO)[C@@H](O)[C@@H]1O (some centres undefined) | 1.74% (inactive) |
| Cc1c(C(=O)NC(C)C2CC3CCC2C3)cccc1[N+](=O)[O-] (centres undefined) | 11.3% (inactive) |
| O=C(CCNC(=O)c1ccc([N+](=O)[O-])cc1)NC1CCCCC1 | 1.09% (inactive) |
| Cn1c(CSCC(=O)Nc2ccccc2)nnc1SCc1ccccc1 | -12.3% (inactive) |
| Cc1cccc(N(CC(=O)N2CCCC2)S(C)(=O)=O)c1C | -7.71% (inactive) |
| CN(C)C(CNC(=O)c1cc(Br)c(Br)s1)c1ccco1 (centres undefined) | 3.91% (inactive) |
| Cc1ccc(CN2CCC(N3CCC(C(=O)NCC4CCCO4)CC3)CC2)o1 (centres undefined) | -3.72% (inactive) |
| O=C(NCCS(=O)(=O)NCc1ccc(Cl)cc1)c1ccccc1 | -1.84% (inactive) |

| SMILES | growth rescue (activation) |
| --- | --- |
| CC1=C(C(=O)N2CCOCC2)CC(CC(=O)NCc2ccco2)C(=O)N1Cc1ccc(F)cc1 (centres undefined) | -7.62% (inactive) |
| Cc1ccc(C)n1NC(=O)c1ccc([N+](=O)[O-])cc1 | -1.43% (inactive) |
| COc1ccc(-c2cc(=O)oc3cc(OC(C)C(=O)NCC4CCC(C(=O)O)CC4)ccc23)cc1 (centres undefined) | -0.947% (inactive) |
| CCOc1ccc(C(=O)CCC(=O)NC2=NCCS2)cc1 | -17.3% (inactive) |
| O=C1N/C(=C/c2cccs2)C(=O)N1Cc1ccc(F)cc1 | -2.61% (inactive) |
| C/C(COc1ccccc1)=N\NC(=O)c1nnn(-c2nonc2N)c1-c1ccc(C)cc1 | -12.9% (inactive) |
| CCCCn1c(N)c(N(CC(C)C)C(=O)c2cccc(S(=O)(=O)N3CCN(C(C)=O)CC3)c2)c(=O)[nH]c1=O | -0.923% (inactive) |
| O=C(c1ccc(C(F)(F)F)cc1)C1CCCN(C(=O)c2csnn2)C1 (centres undefined) | 0.0205% (inactive) |
| COc1ccc(/C=C/CN2CCN(Cc3ccc(C)cc3)C(CCO)C2)cc1 (centres undefined) | -4.89% (inactive) |
| CCOc1ccc(S(=O)(=O)N2CCCC(C(=O)N3CCC(C(N)=O)CC3)C2)cc1Cl (centres undefined) | -12.6% (inactive) |
| NS(=O)(=O)c1ccc(NC(=S)NNC(=O)c2cccs2)cc1 | 0.938% (inactive) |
| O=C(COc1ccccc1O)NC1CCCC1 | 5.21% (inactive) |
| CC1=C(C(=O)N2CCOCC2)CC(CC(=O)NCCN2CCOCC2)C(=O)N1CCC1=CCCCC1 (centres undefined) | 2.47% (inactive) |
| COc1ccccc1C(=O)NC(=O)COC(=O)c1ccco1 | 4.89% (inactive) |
| O=C(Nc1ccccc1)C1CC(=O)n2c(nc3ccccc32)N1 (centres undefined) | -12.2% (inactive) |
| Cc1ccc(C=O)c([B-](F)(F)F)c1 | -10.2% (inactive) |
| O=C(CNc1ccccc1N1CCCC1=O)Nc1cc(Cl)ccc1-n1cncn1 | 1.15% (inactive) |
| O=C(/C=C/Nc1ccc(S(=O)(=O)Nc2cnc3ccccc3n2)cc1)c1cccnc1 | -7.11% (inactive) |
| CCOC(=O)c1cc(-c2sc(NC(=O)c3ccccc3)nc2C)n(CCO)n1 | 0.447% (inactive) |
| COc1ccc2oc(C(=O)N(CC(C)C)C3CCS(=O)(=O)C3)c(C)c2c1 (centres undefined) | -1.27% (inactive) |
| CN(CCN1CCOCC1)Cc1nc(-c2ccc3c(c2)OCO3)no1 | 0.432% (inactive) |
| COCOCCn1cc(CN2CCS(=O)(=O)N(Cc3ccc(-c4ccccc4)cc3)C(CC(C)C)C2=O)nn1 (centres undefined) | -6.88% (inactive) |
| CCc1nnc(NC(=O)c2ccco2)s1 | -11.6% (inactive) |
| Cn1ccc(=NC=C(C#N)C#N)c2ccccc21 | 2.17% (inactive) |
| COc1cc(NS(=O)(=O)c2ccc(NC(=S)NC(=O)c3ccccc3)cc2)nc(OC)n1 | 13.9% (inactive) |

| SMILES | growth rescue (activation) |
| --- | --- |
| O=C(OCc1nnc(-c2ccccc2)o1)c1cc(=O)[nH]c2ccccc12 | 4.04% (inactive) |
| O=C1[C@H]2[C@@H](c3ccc(C(F)(F)F)cc3)N[C@]3(CCCN(Cc4ccc(Cl)cc4)C3=O)[C@H]2C(=O)N1Cc1ccccc1 | 20.9% (inactive) |
| Cn1cnnc1SCC(=O)NNC(=O)COc1ccc(Br)cc1 | 5.71% (inactive) |
| Cc1ccc(N(C(=O)Cc2cccs2)C(C(=O)NCC2CCCO2)c2ccncc2)cc1 (centres undefined) | 4.36% (inactive) |
| COc1ccccc1NC(=O)CCSc1nnc(-c2ccc(O)cc2)o1 | 4.49% (inactive) |
| O=C(OCc1cn([C@H]2C[C@H](c3ccccc3)N(C(=O)c3cccs3)C[C@@H]2O)nn1)c1ccccc1 | 4.38% (inactive) |
| COc1ccc(NC(=O)CN(C)C(=O)c2cc(C)oc2C)cc1 | -11.2% (inactive) |
| Cc1noc(C)c1COc1ccccc1C(=O)N(C)CC(=O)Nc1cccc(F)c1 | -6.68% (inactive) |
| COc1ccc(N(C(=O)c2snc(C(N)=O)c2N)C(C(=O)NC2CCCC2)c2ccc(C)o2)c(OC)c1 (centres undefined) | -6.84% (inactive) |
| NS(=O)(=O)c1ccc(NC(=S)NC(=O)c2cccnc2)cc1 | 4.97% (inactive) |
| C=C(C)COc1ccc(-c2nc(N)ncc2-c2ccccc2OC)c(O)c1 | 1.32% (inactive) |
| Cc1cccc(OCC(=O)NCCCNC(=O)c2ccccn2)c1 | -2.97% (inactive) |
| O=C(NC1CCCC1)C1CC(=O)N(c2ccc(F)cc2)C1 (centres undefined) | 5.38% (inactive) |
| CO/N=C/c1cn(-c2ccc(Cl)cc2)nn1 | -2.78% (inactive) |
| CC(OC(=O)c1ccc(NC(=O)CC#N)cc1)C(=O)Nc1ccc(S(=O)(=O)N2CCCC2)cc1 (centres undefined) | -3.04% (inactive) |
| Cc1cccc(C)c1NC(=O)CS(=O)CC(=O)N1CCN(c2ccccc2)CC1 (centres undefined) | 0.0275% (inactive) |
| CCOc1ccc(NS(=O)(=O)c2ccc(C(=O)NCC(c3ccccc3OC)N3CCCC3)cc2)cc1 (centres undefined) | -0.106% (inactive) |
| O=[N+]([O-])c1ccc(C(S(=O)(=O)Cc2ccccc2)S(=O)(=O)Cc2ccccc2)cc1 | 6.13% (inactive) |
| O=C(NCc1ccc(Cl)cc1)C(=O)NCC1CCCN1S(=O)(=O)c1cccs1 (centres undefined) | 3.28% (inactive) |
| O=C(CNC(=O)N1CC(=O)Nc2ccccc21)Nc1ccc(Br)cc1F | -8.77% (inactive) |
| O=C(c1ccc(N2CCCC2=O)cc1)N1CCN(c2ccc(C(F)(F)F)cc2[N+](=O)[O-])CC1 | -12.1% (inactive) |
| Cc1ccc(CN2CC(C(=O)N3CCN(S(=O)(=O)c4ccccc4)CC3)CC2=O)cc1 (centres undefined) | -46.5% (inactive) |
| CCN(C(=O)C1CCCN(c2nc(-c3ccc(OC)cc3)no2)C1)c1ccc(OC)cc1 (centres undefined) | -9.06% (inactive) |
| CN(C)c1ccc(C2Nc3ccccc3C(=O)N2NS(=O)(=O)c2ccccc2)cc1 (centres undefined) | -4.67% (inactive) |
